Assay outcomes: PubChem BioAssay, National Center for Advancing Translational Sciences (NCATS)
Compounds with a hit are over-represented: about 21% of the library has one in this group of screens.
IL-1B inflam inh = qHTS for Inhibitors of Inflammasome Signaling: IL-1-beta AlphaLISA Primary Screen; THP-1 LPS/ATP IL-1B secretion, AlphaLISA, 16 h; hits give low values; activity change, % at 57.5 µM; 4.7% of 360,000 active; in the data active means activity change below about -50%; inconclusive means mostly about -30% to -49%
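THP-1 cells pretreated 1 hr with compounds (up to 57.5 uM final), then stimulated with LPS (250 ng/mL final) plus ATP (1.25 mM final); secreted IL-1B measured by AlphaLISA after 16 hr, decreased signal indicating inhibition.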
DT40 TDP1 no CPT = qHTS for Inhibitors of human tyrosyl-DNA phosphodiesterase 1 (TDP1): qHTS in cells in absence of CPT; DT40 Tdp1-/- hTDP1 cells, no CPT, ATP luminescence, 48 h; Potency, µM (series often up to 46.2 µM), usual class: inhibitors; 15% of 420,000 active; AID 686978, 2013; further: nearly all actives have a fitted effect of over 55% in size
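Readout: luminescence from CellTiter-Glo after 30 min in the dark at RT. Cells: DT40 Tdp1-/- with stable hTDP1, 400/well. Exposure: compounds alone, ≥48 hr, 37 °C.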
ClpP mod = qHTS Assay for Activators of ClpP; ATP-dependent Clp protease proteolytic subunit (Bacillus subtilis (strain 168)), P80244; purified B. subtilis ClpP, FRET peptide cleavage, 20 min; Potency, µM (highest dose often 57.5 µM); 1.9% of 340,000 active; AID 651965, 2013; active means well fitted falling curve with a large enough effect; inconclusive means small, poorly fitted or top-dose-only effect; inactive means no such curve, though single readings can be large or run the other way; further: the source files actives as falling curves though it sought activators and does not explain the sign; nearly all actives have a fitted effect of over 65% in size
Target sequence (P80244 whole entry, looked up): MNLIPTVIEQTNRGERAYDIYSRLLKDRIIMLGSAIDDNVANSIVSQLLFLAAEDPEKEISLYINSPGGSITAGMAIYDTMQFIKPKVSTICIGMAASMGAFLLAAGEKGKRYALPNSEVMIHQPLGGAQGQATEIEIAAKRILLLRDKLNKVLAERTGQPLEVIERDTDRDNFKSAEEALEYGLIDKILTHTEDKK
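Purified B. subtilis ClpP, 10 microg/mL final in Tris/HCl pH8 with KCl, BSA, glycerol and Tween-20, cleaved an Abz/nitrotyrosine-quenched decapeptide. Fluorescence (ex 320, em 430) was read at 0 and 20 min at room temperature. Delta was normalized to 5.8 microM ADEP and DMSO/no-enzyme controls.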
DRD3 agonist = qHTS of D3 Dopamine Receptor Agonist: qHTS; AID 652048, 2013; max activation, %; D(3) dopamine receptor (Homo sapiens), P35462; 0.58% of 410,000 active; D3R DiscoveRx beta-arrestin cells, luminescence, 90 min; in the data active means max activation above about 30%
Target sequence (P35462 whole entry, looked up): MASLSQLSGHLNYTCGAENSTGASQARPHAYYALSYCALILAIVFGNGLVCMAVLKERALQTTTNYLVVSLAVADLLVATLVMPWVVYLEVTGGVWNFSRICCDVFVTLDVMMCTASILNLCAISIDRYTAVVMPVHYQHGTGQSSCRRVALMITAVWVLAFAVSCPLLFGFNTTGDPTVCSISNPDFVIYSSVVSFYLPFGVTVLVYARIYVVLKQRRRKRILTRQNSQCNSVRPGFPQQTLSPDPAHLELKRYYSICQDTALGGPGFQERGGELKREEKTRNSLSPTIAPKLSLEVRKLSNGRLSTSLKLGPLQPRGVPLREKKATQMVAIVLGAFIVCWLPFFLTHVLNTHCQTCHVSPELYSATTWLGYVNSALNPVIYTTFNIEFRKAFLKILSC
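Agonist-mode cell screen: cells plated at 1500/well and incubated overnight at 37 °C, then exposed to library compounds for 90 min at 37 °C. Detection reagent was added for 30–60 min at room temperature, and luminescence was read.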
D3 antag = qHTS of D3 Dopamine Receptor Antagonist: qHTS. D3R cells, DiscoveRx beta-arrestin luminescence, antagonist mode; hits give low values. 2.5% of 360,000 active. max response, negative = inhibition, %. D(3) dopamine receptor (Homo sapiens), P35462; in the data active means max response below about -50%; inconclusive means no clear call, values can overlap the other calls
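Cells expressing the human receptor were seeded at 1500 cells/well, incubated overnight at 37 degrees C in 5% CO2, then exposed to library compounds with dopamine controls for 90 minutes at 37 degrees C before luminescent detection.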
TDP1 cell CPT = qHTS for Inhibitors of human tyrosyl-DNA phosphodiesterase 1 (TDP1): qHTS in cells in presence of CPT. Potency, µM (series often up to 46.2 µM), actives largely listed as inhibitors. chicken DT40 Tdp1-/-;hTDP1 cells + 20 nM CPT, ATP luminescence, 48 h. 12% of 420,000 active; further: nearly all actives have a fitted effect of over 55% in size
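Chicken DT40 Tdp1-/- cells complemented with human TDP1, 400 cells/well, exposed to compounds plus 20 nM camptothecin for at least 48 h at 37 C; viability read as ATP content by CellTiter-Glo luminescence.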
Hits are given with their value; ! = not confirmed by another sample. Unless noted, the call rests on the fitted dose curve; in most records, active means well fitted inhibition curve with a large enough effect; inconclusive means small, poorly fitted or top-dose-only effect; inactive means flat fitted curve, though single readings scatter.

How did Cc1cccc(CS(=O)(=O)c2ncc(Cl)c(C(=O)NCc3ccc4c(c3)OCO4)n2)c1 do in these assays?
IL-1B inflam inh: -96.4; DT40 TDP1 no CPT: 4.61µM; ClpP mod: inactive; DRD3 agonist: inactive; D3 antag: -97.4; TDP1 cell CPT: 2.91µM

What do the screens show for `O=C1NC[C@@H](CCCCN2CCN(CCc3ccccc3)C(=O)C2=O)N(Cc2ccccc2)C1=O`?
IL-1B inflam inh: inactive; DT40 TDP1 no CPT: inactive; ClpP mod: inactive; DRD3 agonist: inactive; D3 antag: inactive; TDP1 cell CPT: inactive

How did Cc1cccn2c(=O)c(/C=C(\C#N)C(=O)NC3CCS(=O)(=O)C3)c(Oc3ccccc3Cl)nc12 (centres undefined) do in these assays?
IL-1B inflam inh: inactive; DT40 TDP1 no CPT: 20.6µM; DRD3 agonist: inactive; D3 antag: inactive; TDP1 cell CPT: inconclusive

Results for CCCCCC(O)/C=C/C=O (centres undefined) ?
DT40 TDP1 no CPT: inactive; DRD3 agonist: inactive; TDP1 cell CPT: inactive

What do the screens show for `O=C(CCn1nc(-c2ccc(Cl)cc2)ccc1=O)NCCc1ccccc1`?
DT40 TDP1 no CPT: inconclusive; ClpP mod: inactive; DRD3 agonist: inactive; TDP1 cell CPT: inconclusive

What do the screens show for `O=C(N/N=C/C=C\c1ccccc1[N+](=O)[O-])c1cc(-c2ccc3ccccc3c2)n[nH]1`?
IL-1B inflam inh: inactive; DT40 TDP1 no CPT: 18.4µM; DRD3 agonist: inactive; D3 antag: inactive; TDP1 cell CPT: inconclusive

Results for CC(=O)Nc1ccc(S(=O)(=O)Nc2nc3ccccc3nc2Nc2ccc(O)cc2)cc1 ?
IL-1B inflam inh: inactive; DT40 TDP1 no CPT: inactive; ClpP mod: inactive; DRD3 agonist: inactive; D3 antag: inactive; TDP1 cell CPT: inactive

How did COc1ccc(C[C@H](N)C(=O)N[C@H]2[C@@H](O)[C@H](n3cnc4c(N(C)C)ncnc43)O[C@@H]2CO)cc1 do in these assays?
IL-1B inflam inh: -90; DT40 TDP1 no CPT: 8.2µM!; ClpP mod: inactive; DRD3 agonist: inactive; D3 antag: inactive; TDP1 cell CPT: inactive

What do the screens show for `COc1ccc(C(=O)Nc2cc(OC)c(NC(=O)Nc3ccccc3)cc2OC)cc1`?
IL-1B inflam inh: inactive; DT40 TDP1 no CPT: 18.4µM; ClpP mod: inactive; DRD3 agonist: inactive; D3 antag: inactive; TDP1 cell CPT: inconclusive

Results for CSc1nc(SCC(=O)O)c2c3c(sc2n1)COC(C)(C)C3 ?
IL-1B inflam inh: inactive; DT40 TDP1 no CPT: inactive; ClpP mod: inactive; DRD3 agonist: inactive; D3 antag: inactive; TDP1 cell CPT: inactive

Results for O=C(NCCc1ccccc1)C1CCN(Cc2cccc3ccccc23)CC1 ?
IL-1B inflam inh: -51.1; DT40 TDP1 no CPT: inconclusive; ClpP mod: 15.8µM; DRD3 agonist: inactive; D3 antag: inactive; TDP1 cell CPT: inconclusive

What do the screens show for `COc1ccc(NS(=O)(=O)c2cccc(N/C(=N\S(=O)(=O)c3ccccc3)c3ccc(F)cc3)c2)cc1`?
IL-1B inflam inh: inactive; DT40 TDP1 no CPT: inconclusive; ClpP mod: inactive; DRD3 agonist: inactive; D3 antag: inactive; TDP1 cell CPT: 21µM

How did COc1ccc(-c2c(C#Cc3ccsc3)c3cc(-c4ccc(OC)c(F)c4)ccc3n2C)cc1 do in these assays?
IL-1B inflam inh: inactive; DT40 TDP1 no CPT: inconclusive; ClpP mod: inactive; DRD3 agonist: inactive; D3 antag: inactive; TDP1 cell CPT: inconclusive

What do the screens show for `O=C(Nc1cccc(Cl)c1)C1CCN(C(=O)c2cccs2)CC1`?
IL-1B inflam inh: inactive; DT40 TDP1 no CPT: inactive; DRD3 agonist: inactive; D3 antag: inactive; TDP1 cell CPT: inactive

How did CCC(=O)c1ccc(OCC(=O)OCC(=O)NCCCc2ccccc2)cc1 do in these assays?
IL-1B inflam inh: inactive; DT40 TDP1 no CPT: inactive; ClpP mod: inactive; DRD3 agonist: inactive; D3 antag: inactive; TDP1 cell CPT: inactive

What do the screens show for `CN(c1ccccc1)S(=O)(=O)c1cccc(NC(=O)CSc2ncn[nH]2)c1`?
IL-1B inflam inh: inactive; DT40 TDP1 no CPT: 5.8µM; ClpP mod: inconclusive; DRD3 agonist: inactive; D3 antag: inactive; TDP1 cell CPT: 8.2µM

What do the screens show for `O=C(NCC(c1ccco1)N1CCN(c2ccccc2F)CC1)c1cccs1` (centres undefined)?
IL-1B inflam inh: inactive; DT40 TDP1 no CPT: inconclusive; ClpP mod: inactive; DRD3 agonist: inactive; D3 antag: inactive; TDP1 cell CPT: inactive

What do the screens show for `CCCCNCC1C(Oc2ccc(Cl)cc2)C(=O)N1c1ccccc1C` (centres undefined)?
IL-1B inflam inh: -196; DT40 TDP1 no CPT: 15µM; DRD3 agonist: inactive; D3 antag: inconclusive; TDP1 cell CPT: inconclusive

Results for CCc1cccc(OCCCCNCCO)c1 ?
IL-1B inflam inh: inactive; DT40 TDP1 no CPT: inconclusive; ClpP mod: inactive; DRD3 agonist: inactive; D3 antag: inactive; TDP1 cell CPT: inactive

How did COc1ccc(C(C)=O)cc1COc1nc(C)nc2ccccc12 do in these assays?
IL-1B inflam inh: inactive; DT40 TDP1 no CPT: inactive; DRD3 agonist: inactive; D3 antag: inactive; TDP1 cell CPT: inactive

Results for CCCCCc1cc(=O)[nH]c(=S)[nH]1 ?
IL-1B inflam inh: inactive; DT40 TDP1 no CPT: inactive; ClpP mod: inactive; DRD3 agonist: inactive; D3 antag: inactive; TDP1 cell CPT: inactive

How did Cc1nc2c(OCc3ccc(Cl)cc3)cccn2c1N(C)C(=O)CCC1CCCC1 do in these assays?
IL-1B inflam inh: inactive; DT40 TDP1 no CPT: 23.1µM; ClpP mod: inactive; DRD3 agonist: inactive; D3 antag: inactive; TDP1 cell CPT: 14.6µM

What do the screens show for `Oc1ccc(-c2cnns2)c(O)c1`?
IL-1B inflam inh: inconclusive; DT40 TDP1 no CPT: 4.6µM; ClpP mod: inactive; DRD3 agonist: inactive; D3 antag: inactive; TDP1 cell CPT: 4.1µM

How did CC(=O)c1cccc(NC(=O)c2nc3ccccc3nc2N2CCCCC2)c1 do in these assays?
DT40 TDP1 no CPT: inconclusive; ClpP mod: inactive; DRD3 agonist: inactive; TDP1 cell CPT: inconclusive

Results for COc1ccc(C(=O)NCCc2c[nH]c3ccccc23)cc1 ?
IL-1B inflam inh: inactive; DT40 TDP1 no CPT: inactive; DRD3 agonist: inactive; D3 antag: inactive; TDP1 cell CPT: inconclusive

Results for Oc1c(C(c2ccccn2)N2CCCCC2)cc(Cl)c2cccnc12 (centres undefined) ?
IL-1B inflam inh: inactive; DT40 TDP1 no CPT: 10µM; ClpP mod: inactive; DRD3 agonist: inactive; D3 antag: -76; TDP1 cell CPT: 18µM

Results for CC(=O)c1ccc(OCc2cc(C(=O)N(C)Cc3ccon3)no2)cc1 ?
IL-1B inflam inh: inactive; DT40 TDP1 no CPT: inactive; ClpP mod: inactive; DRD3 agonist: inactive; D3 antag: inactive; TDP1 cell CPT: inactive
